Reference: PubChem BioAssay (Tox21)
The source made the active and inactive calls. Unless noted, calls come from the whole dose curve; as a rule, active = well fitted curve in the direction sought with a large enough effect in the repeat runs; inconclusive = weak or mixed curves; inactive = no such curve, though single readings can be large; an effect the other way counts as inactive or inconclusive.

Columns and labels:
[1] = qHTS assay for identifying genotoxic compounds that show differential cytotoxicity against isogenic chicken DT40 cell lines with known DNA damage response pathways - wild type cell line (AID 743012); note: nearly all actives have a fitted effect of over 60% in size; note: potency is the fitted concentration of half-maximal effect
How it was run: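 First, wild type DT40 cells were plated at 300 per well and equilibrated about 0.5 h at 37 C/5% CO2. Next, compounds in DMSO were added and exposure lasted 40 h. Finally, CellTiter-Glo was added for 30 min at room temperature and luminescence recorded.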

[2] = qHTS assay for identifying genotoxic compounds that show differential cytotoxicity against isogenic chicken DT40 cell lines with known DNA damage response pathways - Rev3 mutant cell line (AID 743014); note: nearly all actives have a fitted effect of over 55% in size; note: potency is the fitted concentration of half-maximal effect
[3] = qHTS assay for identifying genotoxic compounds that show differential cytotoxicity against isogenic chicken DT40 cell lines with known DNA damage response pathways - Rad54/Ku70 mutant cell line (AID 743015); note: nearly all actives have a fitted effect of over 60% in size; note: potency is the fitted concentration of half-maximal effect
[4] = qHTS assay to identify small molecule antagonists of the androgen receptor (AR) signaling pathway using the MDA cell line - cell viability counter screen (AID 743041; note: nearly all actives have a fitted effect of over 45% in size; note: potency is the fitted concentration of half-maximal effect)
How it was run: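 Viability counter screen run alongside the AR antagonist reporter: cells seeded 5 h before compound, R1881 added, 16 h incubation at 37C without CO2, fluorescent CellTiter-Fluor signal quantified.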

[5] = qHTS assay to identify small molecule antagonists of the thyroid receptor (TR) signaling pathway - cell viability counter screen (AID 743064); note: nearly all actives have a fitted effect of over 50% in size; note: potency is the fitted concentration of half-maximal effect
How it was run: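 GH3.TRE-Luc cells, 4 h pre-plating; cpd + T3 1 nM final; 37 °C 23.5 h; CellTiter-Fluor 30 min; fluorescence read.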

[6] = qHTS assay to identify small molecule antagonists of the thyroid receptor (TR) signaling pathway (AID 743065); note: nearly all actives have a fitted effect of over 55% in size; note: potency is the fitted concentration of half-maximal effect
How it was run: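 GH3.TRE-Luc rat pituitary cells carrying two TR response elements driving luciferase were plated for 4 h, given compound plus 1 nM T3 (final), and incubated 23.5 h at 37 C. ONE-Glo luminescence measured reporter inhibition; CellTiter-Fluor fluorescence tracked cytotoxicity.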

[7] = qHTS assay to identify small molecule antagonists of the estrogen receptor alpha (ER-alpha) signaling pathway - cell viability counter screen (AID 743074; calls by dose curve;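 note: HEK293 cells carrying ER-alpha-UAS-bla reporter stimulated with 17beta-estradiol; nearly all actives have a fitted effect of over 45% in size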; note: potency is the fitted concentration of half-maximal effect)
[8] = molecular target: Estrogen receptor (Homo sapiens) (UniProt P03372); test: qHTS assay to identify small molecule agonists of the estrogen receptor alpha (ER-alpha) signaling pathway (AID 743075; calls by dose curve;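 note: HEK293 GripTite cells with ER-alpha and UAS-driven beta-lactamase reporter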; note: potency is the fitted concentration of half-maximal effect)
Estrogen receptor (Homo sapiens), sequence (P03372 whole entry, looked up): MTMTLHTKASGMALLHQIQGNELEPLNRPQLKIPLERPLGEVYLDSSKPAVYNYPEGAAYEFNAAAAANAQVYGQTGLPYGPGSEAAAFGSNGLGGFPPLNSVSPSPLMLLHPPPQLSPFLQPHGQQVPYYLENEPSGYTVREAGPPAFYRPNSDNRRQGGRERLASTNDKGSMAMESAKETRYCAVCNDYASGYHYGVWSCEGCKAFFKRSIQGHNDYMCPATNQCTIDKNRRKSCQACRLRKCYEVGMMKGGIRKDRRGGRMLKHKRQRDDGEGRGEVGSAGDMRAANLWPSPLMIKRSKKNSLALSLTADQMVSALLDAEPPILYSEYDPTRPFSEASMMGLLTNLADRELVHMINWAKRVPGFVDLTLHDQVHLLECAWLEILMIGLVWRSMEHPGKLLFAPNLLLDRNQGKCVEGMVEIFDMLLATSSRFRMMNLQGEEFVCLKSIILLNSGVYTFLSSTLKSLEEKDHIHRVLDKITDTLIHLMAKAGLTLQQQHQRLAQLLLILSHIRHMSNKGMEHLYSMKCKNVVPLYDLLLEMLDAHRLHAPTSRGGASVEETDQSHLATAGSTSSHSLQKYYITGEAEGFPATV

[9] = molecular target: Estrogen receptor (Homo sapiens) (UniProt P03372); test: qHTS assay to identify small molecule agonists of the estrogen receptor alpha (ER-alpha) signaling pathway using the BG1 cell line (AID 743079); settings: BG1Luc4E2 cells, ERE-luciferase agonist, 22 h; activation: at 70.3 µM (top of the series); note: nearly all actives have a fitted effect of over 20% in size; note: potency is the fitted concentration of half-maximal effect
[10] = qHTS assay to identify small molecule antagonists of the estrogen receptor alpha (ER-alpha) signaling pathway using the BG1 cell line (AID 743080; calls by dose curve;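 note: BG1 cells stimulated with 17beta-estradiol alongside compound; nearly all actives have a fitted effect of over 25% in size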; note: potency is the fitted concentration of half-maximal effect)
How it was run: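 Quantitative HTS on the Tox21 10K library: BG1 cells with endogenous ER-alpha and ERE-luciferase reporter, 17beta-estradiol stimulation, 21.5 h compound exposure, luminescence endpoint with parallel fluorescence cytotoxicity counter-read.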

[11] = qHTS assay to identify small molecule antagonists of the estrogen receptor alpha (ER-alpha) signaling pathway using the BG1 cell line - cell viability counter screen (AID 743081);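 note: compound given together with 17beta-estradiol as the ER stimulus; nearly all actives have a fitted effect of over 45% in size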; note: potency is the fitted concentration of half-maximal effect
[12] = qHTS assay to identify small molecule antagonists of the androgen receptor (AR) signaling pathway - cell viability counter screen (AID 743033; note: nearly all actives have a fitted effect of over 45% in size)
[13] = tested on: thyroid hormone receptor (rat, GH3 cells); test: qHTS assay to identify small molecule agonists of the thyroid receptor (TR) signaling pathway (AID 743066; calls by dose curve)
[14] = molecular target: Estrogen receptor (Homo sapiens) (UniProt P03372); test: qHTS assay to identify small molecule antagonists of the estrogen receptor alpha (ER-alpha) signaling pathway (AID 743069; active = well fitted curve in the direction sought with a large enough effect in the signal ratio in the repeat runs, not every such curve was filed as active; inconclusive = weak or mixed curves, or effect the other way; inactive = no such curve, though single readings can be large or run the other way; the % refers to the signal ratio; note: potency is the fitted concentration of half-maximal effect)
How it was run: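 Estradiol-stimulated ER-alpha-UAS-bla HEK293 cells, 18 hr compound exposure at 37C. LiveBLAzer B/G substrate, 2 hr RT, fluorescence read.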

[15] = molecular target: Aromatase (Homo sapiens) (UniProt P11511); test: qHTS assay to identify aromatase inhibitors (AID 743083); note: nearly all actives have a fitted effect of over 55% in size
Aromatase (Homo sapiens), sequence (P11511 whole entry, looked up): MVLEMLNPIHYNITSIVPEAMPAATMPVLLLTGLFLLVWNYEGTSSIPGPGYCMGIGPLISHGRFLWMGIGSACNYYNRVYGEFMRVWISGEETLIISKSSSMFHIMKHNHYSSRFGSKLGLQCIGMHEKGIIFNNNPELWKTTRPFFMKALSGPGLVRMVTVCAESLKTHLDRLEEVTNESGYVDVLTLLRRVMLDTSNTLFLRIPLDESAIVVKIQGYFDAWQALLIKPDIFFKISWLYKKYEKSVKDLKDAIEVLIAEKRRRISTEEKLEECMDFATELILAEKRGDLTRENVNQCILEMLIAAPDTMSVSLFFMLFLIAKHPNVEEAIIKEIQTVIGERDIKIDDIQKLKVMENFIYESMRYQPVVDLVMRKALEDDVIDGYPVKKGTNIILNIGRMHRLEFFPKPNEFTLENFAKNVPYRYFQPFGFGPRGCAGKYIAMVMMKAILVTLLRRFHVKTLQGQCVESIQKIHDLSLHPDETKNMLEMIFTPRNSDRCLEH

[16] = molecular target: Androgen receptor (Homo sapiens) (UniProt P10275); test: qHTS assay to identify small molecule agonists of the androgen receptor (AR) signaling pathway using the MDA cell line (AID 743040; note: nearly all actives have a fitted effect of over 20% in size; note: potency is the fitted concentration of half-maximal effect)
Androgen receptor (Homo sapiens), sequence (P10275 whole entry, looked up): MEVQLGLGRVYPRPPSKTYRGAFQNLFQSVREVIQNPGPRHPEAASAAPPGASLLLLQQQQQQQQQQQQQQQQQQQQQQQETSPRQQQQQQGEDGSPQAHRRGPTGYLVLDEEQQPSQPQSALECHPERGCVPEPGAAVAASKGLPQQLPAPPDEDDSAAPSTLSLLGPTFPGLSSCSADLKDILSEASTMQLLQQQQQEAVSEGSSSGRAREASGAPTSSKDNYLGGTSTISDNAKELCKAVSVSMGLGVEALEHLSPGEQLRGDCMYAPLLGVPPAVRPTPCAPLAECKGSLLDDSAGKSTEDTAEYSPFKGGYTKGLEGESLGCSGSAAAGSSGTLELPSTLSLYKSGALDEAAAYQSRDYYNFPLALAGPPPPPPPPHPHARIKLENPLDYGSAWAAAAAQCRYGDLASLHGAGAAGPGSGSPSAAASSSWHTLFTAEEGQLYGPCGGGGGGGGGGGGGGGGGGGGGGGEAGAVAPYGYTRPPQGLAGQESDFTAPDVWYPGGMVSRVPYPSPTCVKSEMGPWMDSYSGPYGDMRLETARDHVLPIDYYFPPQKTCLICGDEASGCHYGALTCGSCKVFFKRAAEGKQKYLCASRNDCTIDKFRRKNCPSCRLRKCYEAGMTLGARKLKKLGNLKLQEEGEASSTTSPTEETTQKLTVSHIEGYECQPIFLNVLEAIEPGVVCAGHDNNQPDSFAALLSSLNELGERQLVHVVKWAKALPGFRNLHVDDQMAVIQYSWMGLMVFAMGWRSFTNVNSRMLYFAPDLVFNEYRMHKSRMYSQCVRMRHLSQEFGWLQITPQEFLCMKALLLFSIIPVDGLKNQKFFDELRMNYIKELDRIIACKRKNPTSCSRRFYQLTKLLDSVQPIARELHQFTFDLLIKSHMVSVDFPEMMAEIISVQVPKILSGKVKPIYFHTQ
How it was run: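 Luminescence from ONE-Glo, read after 30 min at room temperature, reflects MMTV-driven luciferase in MDA-kb2 cells (AR- and GR-responsive). Treatment lasted 16 h at 37C, 0% CO2.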

[17] = molecular target: Androgen receptor (Homo sapiens) (UniProt P10275); test: qHTS assay to identify small molecule antagonists of the androgen receptor (AR) signaling pathway using the MDA cell line (AID 743042; note: nearly all actives have a fitted effect of over 55% in size)
How it was run: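 MDA-kb2 cells (human breast carcinoma, stably carrying an MMTV-luciferase reporter responsive to AR and GR) were plated at 3,000 cells/well and preincubated 5 hr at 37C, then given compound plus R1881 agonist for 16 h. ONE-Glo luminescence was read.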

[18] = molecular target: Androgen receptor (Homo sapiens) (UniProt P10275); test: qHTS assay to identify small molecule antagonists of the androgen receptor (AR) signaling pathway (AID 743035; active = well fitted inhibition curve with a large enough effect in the signal ratio in the repeat runs, not every such curve was filed as active; inconclusive = weak or mixed curves, or effect the other way; inactive = no such curve, though single readings can be large or run the other way; the % refers to the signal ratio)
How it was run: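 Beta-lactamase FRET read (2 h RT incubation with LiveBLAzer B/G) following 16 h of compound plus R1881 treatment of AR-UAS-bla HEK293 cells, which had been pre-incubated 4 h at 37C.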

[19] = molecular target: Androgen receptor (Homo sapiens) (UniProt P10275); test: qHTS assay to identify small molecule agonists of the androgen receptor (AR) signaling pathway (AID 743036; active = well fitted activation curve with a large enough effect in the signal ratio in the repeat runs, with a control signal flat, not every such curve was filed as active; inconclusive = weak or mixed curves, or effect the other way; inactive = no such curve, though single readings can be large or run the other way; the % refers to the signal ratio)
How it was run: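 AR-bla HEK293 cells, 2,000/well; 4 h preincubation 37C/5% CO2; compound (DMSO) 16 h at 37C; LiveBLAzer B/G FRET substrate 2 h RT; fluorescence intensity read-out.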

Measured: Potency

CCCCCCCC(=O)CC[C@@H]1[C@@H](C/C=C\CCCC(=O)OC(C)C)[C@@H](O)C[C@H]1O
inactive: [4] | [8] | [9] | [10] | [11]
active: [1] 8.41 µM | [2] 21.1 µM | [3] 13.3 µM | [5] 21.1 µM | [6] 16.8 µM | [7] 26.8 µM

CC(C)C(=O)OCC(=O)[C@@]12O[C@H](C3CCCCC3)O[C@@H]1C[C@H]1[C@@H]3CCC4=CC(=O)C=C[C@]4(C)[C@H]3[C@@H](O)C[C@@]12C
active: [5] 18.8 µM | [6] 10.6 µM | [14] 21.3 µM [inconclusive]
inactive: [2] | [12] | [4] | [13] | [7] | [8] | [11] | [15]

C#C[C@]1(O)CC[C@H]2[C@@H]3CCC4=CCCC[C@@H]4[C@H]3C(=C)C[C@@]21CC
inactive: [12] | [4] | [14] | [7] | [10] | [11] | [15]
active: [1] 13.3 µM | [2] 15 µM | [3] 21.1 µM | [8] 2.39 µM [inconclusive] | [9] 1.88 µM

O=C(CCCN1CCC(n2c(=S)[nH]c3ccccc32)CC1)c1ccc(F)cc1
inactive: [7] | [8]
active: [1] 11.9 µM | [2] 18.8 µM | [3] 16.8 µM | [6] 26.6 µM

CCOc1ccc(N=Nc2ccc(N)cc2N)cc1
active: [1] 23.7 µM | [3] 21.1 µM | [16] 0.473 µM | [4] 15 µM | [6] 10.6 µM
inactive: [12] | [17] | [13] | [7] | [15]

COc1cc(/C=C/C(=O)N2CCN(CC(=O)N3CCCC3)CC2)cc(OC)c1OC
inactive: [1] | [3] | [12] | [18] | [19] | [16] | [4] | [17] | [5] | [6] | [13] | [14] | [8] | [9] | [10] | [11]

C=C1C(=C/C=C2\CCC[C@]3(C)[C@@H]([C@H](C)CCCC(C)(C)O)CC[C@@H]23)C[C@@H](O)C[C@@H]1O
inactive: [12] | [8] | [15]
active: [1] 5.96 µM | [2] 11.9 µM | [3] 10.6 µM | [5] 23.7 µM | [6] 13.3 µM | [7] 23.9 µM | [10] 29.8 µM | [11] 2.37 µM
